We go through 94 compounds from PubChem BioAssay AID1135 (Sanford-Burnham Center for Chemical Genomics, 2008).

Among all 200,000 compounds or so, about 65 (0.03%) were called active. The entries come from a sample that favours actives as a whole. Values without a mark were called inactive.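 The calls were made as follows: active = over 50% inhibition of tissue-nonspecific alkaline phosphatase at 20 µM in the single-dose screen; inactive = the rest.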

The assay deals with Alkaline phosphatase, tissue-nonspecific isozyme (Homo sapiens) (UniProt P05186). As to the kind of experiment: human TNAP enzyme inhibitors, primary screen, biochemical, luminescent, high phosphate acceptor level, uHTS (AID 1135).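 Also: plate controls were DMSO wells for no effect and EDTA-quenched wells as full inhibition for full effect.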 The conditions noted are these: purified TNAP, CDP-star luminescence, 1 M DEA; at 20 µM; active compounds read high.
Alkaline phosphatase, tissue-nonspecific isozyme (Homo sapiens), sequence (P05186 whole entry, looked up): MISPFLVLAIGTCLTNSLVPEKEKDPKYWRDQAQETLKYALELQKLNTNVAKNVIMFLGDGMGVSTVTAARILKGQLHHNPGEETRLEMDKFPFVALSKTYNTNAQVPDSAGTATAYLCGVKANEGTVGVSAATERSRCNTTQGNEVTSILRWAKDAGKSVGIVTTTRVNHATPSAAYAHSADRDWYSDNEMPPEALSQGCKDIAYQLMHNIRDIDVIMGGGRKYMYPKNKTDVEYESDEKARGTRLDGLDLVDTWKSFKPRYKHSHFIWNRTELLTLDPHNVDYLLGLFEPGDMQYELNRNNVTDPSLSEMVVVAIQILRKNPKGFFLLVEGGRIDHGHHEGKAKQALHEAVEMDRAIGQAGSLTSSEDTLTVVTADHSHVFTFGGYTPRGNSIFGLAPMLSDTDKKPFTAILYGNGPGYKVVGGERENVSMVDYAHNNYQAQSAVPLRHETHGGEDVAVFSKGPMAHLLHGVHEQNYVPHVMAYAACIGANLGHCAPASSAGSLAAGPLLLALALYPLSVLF
In the case of `C/C(=N\N=C(N)N)c1ccc(Cl)cc1`, the inhibition – broadly, the drop in the measured response relative to a control, in per cent – is -5.8%.

As for `CC(=O)Nc1ccc(Nc2c3ccccc3nc3ccccc23)cc1`, the inhibition was 2.2%.

In the case of `c1ccc2c(NC3C4CC5CC(C4)CC3C5)nc(N3CCOCC3)nc2c1` (centres undefined), the inhibition was -4.8%.

For `CC(=O)c1sc(N/N=C/c2ccc(C(C)C)cc2)nc1C`, the inhibition is 13.5%.

On to `CCNC(=O)CC1C(=O)N(c2ccc(F)cc2)C(=O)N1CCc1sccc1C` (centres undefined), for which the inhibition is 3.2%.

`NNC(=O)COc1ccc(C2SCCS2)cc1`: the inhibition is -6.7%.

As to `CC(=O)Nc1sc2c(c1C(c1cccc(F)c1)N1CCN(CCO)CC1)CCCC2` (centres undefined), the inhibition was -3.5%.

Consider `CCCCNC(=O)C1CCC(CNS(=O)(=O)c2ccc(NC(C)=O)cc2)CC1` (centres undefined), for which the inhibition was -2.5%.

As for `O=C(Nc1ccc(N2CCN(C(=O)c3cccs3)CC2)cc1)c1cccnc1Cl`, the inhibition is -2.2%.

With `O=[N+]([O-])c1ccc(N/N=C2/CCCCC2c2ccccn2)c([N+](=O)[O-])c1` (centres undefined), the inhibition was 4%.

`CCSc1ccccc1C(=O)Nc1ccc2c(c1)OCO2`: the inhibition was -5.5%.

Turning to `CCCCn1c(N)c(N(CC)C(=O)/C=C/c2ccco2)c(=O)[nH]c1=O`, the inhibition was 1.1%.

As to `O=C(NNc1cc(Cl)ccc1Cl)c1cccnc1Cl`, the inhibition is -3.3%.

For `COc1ccc(NS(=O)(=O)c2cc(NC(=O)C3CCCCC3)ccc2N2CCOCC2)cc1`, the inhibition was 0.1%.

As to `CCOC(=O)C1C(c2ccc(Cl)cc2)NC(=S)NC1(O)C(F)(F)F` (centres undefined), the inhibition was 4.4%.

Turning to `CCCC(=O)NC(=S)Nc1ccc(CN2CCOCC2)cc1`, the inhibition is -4.1%.

As to `OCCC1CN(Cc2cccc(OC3CCCC3)c2)CCN1Cc1ccsc1` (centres undefined), the inhibition is -1.7%.

`NS(=O)(=O)c1ccc(CCNC(=O)c2ccc(Cl)cc2[N+](=O)[O-])cc1`: the inhibition was 5.9%.

As for `COCCN(CCOC)S(=O)(=O)c1ccc(/C(O)=C(\C#N)c2nc3ccccc3[nH]2)cc1`, the inhibition is -5.5%.

`Cc1cccc(C2=N/C(=C/c3cccs3)C(=O)O2)c1`: the inhibition was -2.6%.

Turning to `O=C(O)c1ccc(NS(=O)(=O)c2ccc3c(c2)C(=O)c2cc(S(=O)(=O)Nc4ccc(C(=O)O)cc4)ccc2-3)cc1`, the inhibition was 2.8%.

As for `O=C(CCCCCNC(=O)c1ccccc1)N/N=C/c1ccccc1`, the inhibition was -6.8%.

`O=C1OC(OC(=O)c2ccccc2Br)C(N2CCOCC2)=C1Cl` (centres undefined): the inhibition was 4.1%.

On to `Cc1ccc(OCc2n[nH]c(=S)n2-c2ccccc2)cc1`, for which the inhibition was -3.4%.

`O=C(Nc1cccnc1)c1cc2cc(Br)ccc2oc1=O`: the inhibition is -1.6%.

On to `COc1ccc(N2C(=O)CC(Sc3n[nH]c(-c4ccc(C)cc4)n3)C2=O)cc1` (centres undefined), for which the inhibition was -5.7%.

With `Cn1cnnc1Sc1ccc(S(C)(=O)=O)cc1[N+](=O)[O-]`, the inhibition was 3.1%.

Regarding `O=C(O)c1ccc(N/N=C/c2ccc3ncccc3c2)cc1`, the inhibition is 0.7%.

For the compound `CC(CCc1ccccc1)NCC(O)c1cccc([N+](=O)[O-])c1` (centres undefined), the inhibition was -4.1%.

On to `Cc1ccccc1Nc1nc(N)nc(CSc2nnc3ccccn23)n1`, for which the inhibition was -3.4%.

In the case of `COc1ccc(NC(=S)NCCN2CCC(C)CC2)cc1`, the inhibition was -0.4%.

Regarding `CN(CCOc1ccc(Br)cc1)CC(=O)Nc1cccc(S(=O)(=O)NC2=NCCC2)c1`, the inhibition is -4.6%.

Take `CC1(C)CC(=O)CC2(C1)NCC(c1ccccc1Cl)c1c2[nH]c2ccccc12` (centres undefined): the inhibition was -3.4%.

Turning to `COc1ccc(C)cc1NC(=O)C(Sc1ccccc1)c1ccccc1` (centres undefined), the inhibition was -3%.

Turning to `COC(=O)c1nn(-c2cccc(Cl)c2)ccc1=O`, the inhibition is -8.9%.

Take `COc1cccc(NC(=S)N(Cc2ccc(C)cc2)Cc2ccccn2)c1`: the inhibition was -3.4%.

As to `O=C(CN1C(=O)/C(=C/c2ccccc2F)Sc2ccccc21)NCc1cccnc1`, the inhibition is -4.7%.

For `CCOc1ccc(CCN2C(=O)c3cccnc3C2=O)cc1OCC`, the inhibition was 2.6%.

For the compound `O=C(NCc1ccncc1)NC12CC3CC(CC(C3)C1)C2`, the inhibition was 2.3%.

Regarding `C=CCNc1nc(Nc2ccc(Cl)cc2)nc(OC)n1`, the inhibition is -3%.

Regarding `CC/C(Cc1ccccc1)=N/NC(=O)CCn1nnc2ccccc21`, the inhibition was -4.6%.

For the compound `CCOCCCNC(=O)C(NC(=O)Cc1c[nH]c2ccccc12)c1ccc(OC)cc1` (centres undefined), the inhibition is 2.4%.

Consider `CCC(=O)Nc1c(C)n[nH]c1C`, for which the inhibition was -6.7%.

As for `CCOC(=O)/C(=N\Nc1cc(Cl)ccc1Cl)N1CCN(C)CC1`, the inhibition is 3.4%.

Turning to `S=C(NCC1CCCO1)N1CCN(c2ccc(Cl)c(Cl)c2)CC1` (centres undefined), the inhibition was -1.7%.

`CC1=C[C@H]2Cc3cc(C)cc(C)c3S(=O)(=O)[C@@H]2C=C1`: the inhibition was 1.3%.

Consider `CCCn1nc(C(=O)Nc2ccc3nc(C)sc3c2)c2ccccc2c1=O`, for which the inhibition was 0%.

With `O=C(NNC1CC(=O)N(c2cccc(Cl)c2)C1=O)c1cccnc1` (centres undefined), the inhibition is -3.4%.

Consider `Cc1cc(=O)oc2c1c(C)nn2-c1ccc(Cl)cc1`, for which the inhibition was -6.1%.

`COc1cccc(N(Cc2nnc3n2CCCCC3)C(=O)Nc2ccccc2F)c1`: the inhibition is -2.9%.

Regarding `Cc1ccc(CN2CCN(/N=C/c3ccco3)CC2)c(C)c1`, the inhibition was -2%.

As to `Cc1ccc(C(=O)COC(=O)CCCC(=O)NC2CCCCC2)cc1[N+](=O)[O-]`, the inhibition is -4.3%.

With `CCN1CCN(c2cc3nc(C)n(Cc4ccccc4)c(=O)c3cc2NC(=O)c2ccccc2F)CC1`, the inhibition was -2.8%.

On to `Oc1c(Br)cccc1/C=N/Nc1c(F)c(F)c(F)c(F)c1F`, for which the inhibition is 4.6%.

With `O=C(COc1ccccc1)Nc1ccc(N2CCN(C(=O)c3cccs3)CC2)cc1`, the inhibition was -2.1%.

With `COc1cc(C(=O)Nc2cc(C(F)(F)F)ccc2-n2cncn2)cc(OC)c1OC`, the inhibition is -1.7%.

On to `O=C(CN1CCN(c2ccc(Cl)cc2)CC1)NCc1cccs1`, for which the inhibition is -1.4%.

Consider `O=C(Nc1ccc(N2CCOCC2)cc1)c1ccc(-c2ccccc2[N+](=O)[O-])o1`, for which the inhibition is 0.3%.

With `O=C(COc1ccc(Cl)cc1)NCc1nnc(SCC(=O)NCC2CCCO2)o1` (centres undefined), the inhibition was -2.4%.

With `Cc1ccc(/C(N)=N/OC(=O)COc2ccc(Cl)c(C)c2)cc1`, the inhibition was -6.6%.

With `CC(=O)c1cnc(SCC(=O)O)nc1C`, the inhibition was -1.6%.

For `CC(C)c1nc2sc3c(c2c(=O)n1N)CC(C)(C)OC3`, the inhibition is -1.5%.

As to `Cc1nc(CC(=O)NNS(=O)(=O)c2ccc(F)c(Cl)c2)cs1`, the inhibition was -6.6%.

For `COc1ccc(C2CC(c3ccccc3)=NN2C(=O)c2ccc(Cl)c([N+](=O)[O-])c2)cc1` (centres undefined), the inhibition was 0.4%.

`O=C(COC(=O)[C@H](Cc1ccccc1)NC(=O)c1cccs1)Nc1cc(F)ccc1F`: the inhibition is -1.2%.

As for `Cc1ccc(-c2nc(-c3cccnc3)sc2CC(=O)Nc2ccc(C)c(Cl)c2)cc1`, the inhibition is -1.4%.

On to `CCOc1ccc(S(=O)(=O)Nc2ccncc2)c(C)c1C`, for which the inhibition is -3.2%.

`CCC(C)NC(=O)c1nn(C)c(=O)c2ccccc12` (centres undefined): the inhibition was -4.5%.

On to `O=C(/C=C/c1ccc(F)cc1)NC(=S)NNC(=O)c1cccnc1`, for which the inhibition is -2.2%.

`C/C(=N/NC(=O)CSc1ccccn1)c1ccc([N+](=O)[O-])cc1`: the inhibition is -4.8%.

As for `COc1cc2sc(C)nc2cc1C`, the inhibition is -3.9%.

With `CN1CCN(C(=O)N2c3ccccc3CCc3ccccc32)CC1`, the inhibition is -5.7%.

In the case of `S=C(Nc1ccc(Br)cc1Cl)NC1CCN(Cc2ccccc2)CC1`, the inhibition is -5.2%.

Regarding `O=c1oc(/C=C/c2ccccc2)nc2ccccc12`, the inhibition was 0%.

Take `CC(C)OC(=O)Cn1nc(C(F)(F)F)c2c1CCCC2`: the inhibition was -1.6%.

For `COc1ccc(F)cc1C(=O)C1CCCN(C(=O)CCc2ccccn2)C1` (centres undefined), the inhibition was 0.9%.

Consider `O=C(CCc1ccc(S(=O)(=O)N2CCOCC2)cc1)NN=C1CCCCCCC1`, for which the inhibition is -2%.

With `Cc1ccc(C)c(-n2nnnc2SCC(=O)c2c(N)n(C)c(=O)n(C)c2=O)c1`, the inhibition was -2.7%.

With `CN1CCN(C(=O)/C(=C\c2ccc3c(c2)OCO3)NC(=O)c2cccs2)CC1`, the inhibition was -3.5%.

Turning to `CC(=O)Nc1ccc(NC(=O)C(C)OC(=O)c2ccccc2C(=O)c2ccc(Cl)c([N+](=O)[O-])c2)cc1` (centres undefined), the inhibition was 0.3%.

In the case of `CC(C)(C)NC(=O)CN(C(=O)c1ccc(Cl)nc1)c1cccc2ccccc12`, the inhibition was -2.9%.

As to `COc1cccc(OC)c1C(=O)OCC(=O)/C(C#N)=C(\C)N`, the inhibition is 0.2%.

With `Cc1ccc(NC(=O)c2sccc2C)cc1[N+](=O)[O-]`, the inhibition is 0.9%.

For the compound `COc1cc(/C=C/C(=O)O)cc(S(=O)(=O)Nc2ccccc2SC)c1OC`, the inhibition is 6.4%.

Turning to `Cc1cc(C(=O)COC(=O)CNC(=O)c2ccc(F)cc2)c(C)n1Cc1ccco1`, the inhibition was 1.3%.

As for `Cc1ccc(S(=O)(=O)NC2(C(F)(F)F)NC(=O)N(CCc3ccccc3)C2=O)cc1` (centres undefined), the inhibition is -6.1%.

For the compound `COc1ccc(/C=C/C(=O)c2cc(Br)ccc(=O)c2O)cc1`, the inhibition was 12.7%.

`COc1cccc(C2CC(c3ccccc3)=NN2S(=O)(=O)c2ccccc2)c1OC` (centres undefined): the inhibition is -5.8%.

Take `Cc1[nH][nH]c(=O)c1C(c1ccc2c(c1)OCO2)c1c(C)[nH][nH]c1=O`: the inhibition was 44%.

As to `COC(=O)c1c(NC(=O)c2c(Cl)cnn2C)sc(C)c1C`, the inhibition is -0.7%.

In the case of `COc1cccc(CN(C)CC(=O)NCc2ccccc2Cl)c1OC`, the inhibition was 1.3%.

As for `CCc1ccc(CN2C(=O)c3ccccc3C2C(=O)NCC2CCCO2)cc1` (centres undefined), the inhibition is 2.3%.

As to `O=C(CC1SC(=Nc2ccccc2)N(Cc2ccccn2)C1=O)Nc1cccc(Cl)c1` (centres undefined), the inhibition is 3%.

Turning to `Oc1ccc(/C=N/N(Cc2ccccc2)c2ccccc2)cc1`, the inhibition is -6.2%.
